Measured values: PubChem BioAssay AID743398 (Broad Institute, 2014)
Out of some 300,000 compounds screened, about 3,600 (1.2%) were called active. No stated cut-off is given here; in the data, active means activation above about 30% (passing the limit was not always enough); inconclusive means no clear call, values can overlap the other calls. Many of the other results were omitted from the sample, so actives are more common in it than they were.

assay: Wnt/beta-catenin pathway activators, primary screen, cell-based, plate reader, single point (AID 743398); conditions: Wnt/beta-catenin reporter cell assay, activator, at 9.35 µM, active compounds read high;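 further: 0% = neutral control wells and 100% = positive control wells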

| Structure (SMILES) | activation |
| --- | --- |
| COc1ccc(OCC(=O)Nc2nnc(-c3ccco3)s2)cc1 | -4.19% (inactive) |
| O=C(COc1ccc(/C=N/NC(=O)c2ccc(O)cc2)cc1)Nc1ccc([N+](=O)[O-])cc1 | 46.5% (active) |
| COc1ccc(C(=O)O/N=C(\N)c2ccccn2)cc1[N+](=O)[O-] | 17% (inactive) |
| COc1ccc(OC)c(CN2C(=O)CCC2(C)c2nnnn2Cc2ccccc2)c1 (stereo not drawn) | -0.624% (inactive) |
| COc1ccccc1-c1cc2nc(NCc3cccc(Cl)c3)ccn2n1 | -1.89% (inactive) |
| Cc1ccc(F)c(S(=O)(=O)NC(=O)C2(C)CCN2C(=O)c2ccco2)c1 (stereo not drawn) | -0.487% (inactive) |
| COc1ccc(C2Nc3ccccc3C(=O)N2Cc2ccccc2)cc1Cn1nnc2ccccc21 (stereo not drawn) | -5.17% (inactive) |
| O=C(NCc1ccccc1)[C@H]1CCCN1C(=O)[C@@H]1CCCN1C(=O)c1ccc(Cl)cc1Cl | -5.01% (inactive) |
| C[C@H]([C@@H](O)[C@@H](O)[C@@H](C)C(C)(C)C)[C@H]1CC[C@H]2C3CC[C@H]4C[C@H](OS(=O)(=O)O)[C@@H](OS(=O)(=O)O)C[C@]4(C)[C@H]3CC[C@]12C (stereo partly drawn) | -0.623% (inactive) |
| COc1ccccc1N1CCN(/N=C\C(Br)=C\c2ccccc2)CC1 | 7.85% (inactive) |
| CCCC(=O)N1c2ccc(-c3csc(N)n3)cc2CC1C (stereo not drawn) | 56.5% (active) |
| Cn1c(CNC(=O)c2ccccc2F)nnc1SCc1ccc(F)cc1 | -0.026% (inactive) |
| C#CCN(C[C@@H]1[C@@H](OC(=O)NC2CC2)[C@@H](OC(=O)NC2CC2)Cn2c(=O)ccc(=O)n21)S(=O)(=O)c1ccc(C)cc1 | -2.83% (inactive) |
| COc1ccc(N=C(C)c2sc3ccccc3c2O)cc1 | 50.3% (active) |
| CC(C)(C)C1CCC(=O)N2CCC[C@]2(c2ccccc2)C1 (stereo partly drawn) | -2.76% (inactive) |
| CCOC(=O)c1cccc(NC(=O)c2ccc(F)cc2F)c1 | 46.1% (active) |
| O=C(c1ccc(N2CCOCC2)c([N+](=O)[O-])c1)N1CCN(S(=O)(=O)c2cccs2)CC1 | 42% (active) |
| O=C(COC(=O)c1ccc(O)cc1O)NC(=O)c1ccccc1 | -3.61% (inactive) |
| COc1ccc(CCNC(=O)CSc2nc(-c3ccc(OC)c(OC)c3)ccc2C#N)cc1 | -3.46% (inactive) |
| O=C(/C(=C/c1cccc(Cl)c1)c1nc2ccccc2[nH]1)c1ccccc1 | 27.7% (inactive) |
| O=C(CNC(=O)c1ccccc1)Oc1ccc([N+](=O)[O-])cc1 | -0.597% (inactive) |
| Cc1cc(N2CCN(C(=O)OC(C)(C)C)C[C@H]2C)ccc1N1CCN(Cc2ccccc2)[C@H](C)C1 | -18.5% (inactive) |
| COc1ccc(C(=O)Nc2ccccc2C(=O)N/N=C/c2ccc(O)c(OC)c2)cc1 | -6.14% (inactive) |
| Cc1cccc2cc3c(N)c(C(=O)N4CCCc5ccccc54)sc3nc12 | -13.9% (inactive) |
| CCOC(=O)c1cccc(NC(=O)CCOc2ccccc2)c1 | -0.119% (inactive) |
| COc1ccc(N2C(=O)c3ccccc3NC2c2ccc(OC)c(CN3CCOCC3)c2)cc1 (stereo not drawn) | 7.45% (inactive) |
| O=C(Nc1nnc(-c2ccccc2F)s1)c1ccccc1F | 32.6% (active) |
| Nc1nc2c(ncn2[C@@H]2O[C@H](C(=O)N[C@@H](Cc3ccccc3)C(=O)NCc3ccccc3)[C@@H](O)[C@H]2O)c(=O)[nH]1 | 1.27% (inactive) |
